Assay outcomes as filed in PubChem BioAssay.
MARV entry inh = inhibitors of Marburg virus binding or entry into cells. Marburg virus pseudotype entry/binding inhibition, cell-based. Potency, µM (top dose mostly 49.2 µM), for inactives: at the highest dose activity change, negative = inhibition, most hits filed as inhibitors. 18,000 tested, 6.5% active. AID 720532
Lassa entry = Lassa virus entry inhibition; Lassa virus pseudotyped entry inhibition, cell-based qHTS; Potency, µM (series often up to 49.2 µM), without a hit: at the highest dose activity change, negative = inhibition, actives largely listed as inhibitors; 18,000 tested, 4.1% active
Numbers without * were called inactive; ? = inconclusive; / = not tested or not shown; ! = repeats disagree; [ ] = remark or other dose. Compounds with a hit are over-represented: about 8% of the library has one in this group of screens. The call rests on the fitted dose curve; tested in HEK293 cells. On the % scale 0 is the no-effect control and ±100 the full control effect; potency means the concentration at half of the fitted maximal effect.

SMILES | MARV entry inh | Lassa entry
CC1CC2OC2/C=C\C=C/C(=O)Cc2c(Cl)c(O)cc(O)c2C(=O)O1 (configuration not stated) | 2.5µM* | 7.9µM*
CN(C)Cc1ccccc1-c1cncnc1NCc1ccccc1 | -25% | -5%
COc1ccc2c(c1OC)C(=O)O[C@@H]2[C@H]1c2c(cc3c(c2OC)OCO3)CCN1C | ? | -15%
CC(=O)C1CCC2C3CCC4=CC(=O)CC[C@@]4(C)C3CC[C@]12C (some centres not stated) | 22µM* | 9%
O=C1NCN(c2ccccc2)C12CCN(CCCOc1ccc(F)cc1)CC2 | 18µM* | 16µM*
C=CCN1C(=O)CC[C@@]23C1=NC(C(=O)OC)=C(C(=O)OC)[C@@H]2N(CC#CC)c1ccccc13 | -20%[8.59 µM] | -7%[8.59 µM]
CCCC[C@]12Cc3cc(OC)c(OC)cc3[C@H](O1)C1=C(CC3(CCCCC3)OC1=O)O2 | -24%[8.59 µM] | 13%[8.59 µM]
COc1cc(N)c(Cl)cc1C(=O)OCCN1CCCCC1 | -17% | 5%
COc1ccc(CN(C2CCCC2)S(=O)(=O)c2ccccc2Br)cc1 | ? | -23%
COc1cc(C(=S)N2CCOCC2)cc(OC)c1OC | -3% | -9%
CC/C(=C(/c1ccccc1)c1ccc(OCCN(C)C)cc1)c1ccccc1 | 3.2µM* | /
COC(=O)C1=C(C(=O)OC)[C@@H]2Nc3ccccc3[C@@]23C[C@@H](C(=O)OC)N(C(=O)Nc2ccccc2F)C3=N1 | -9%[8.59 µM] | -14%[8.59 µM]
CC(=O)C1CC2C=CCOP(=O)(O2)O1 (configuration not stated) | ? | 2%
C=CCOC(=O)N[C@@H](c1cccc(OC)c1)[C@@H](C)C=CCC(=O)O | 7%[8.59 µM] | 14%[8.59 µM]
COC(=O)C1(C(=O)OC)C/C=C\Cc2ccccc2[C@@H]1C[N+](=O)[O-] | -4% | 0.25µM*!
COC(=O)C1=C2CCCO[C@H]2[C@@H]2[C@@H](C)[C@H](OC)c3ccccc3[C@@H]12 | 2%[8.59 µM] | -13%[8.59 µM]
COc1cc2nc(N3CCN(C(=O)OCc4ccccc4)[C@H](C(=O)NC(C)(C)C)C3)nc(N)c2cc1OC | 11µM* | 1%
CCN(CC)CC(O)CN1CCCCc2nc(C)c(C)cc21 (configuration not stated) | -8%[8.59 µM] | -17%[8.59 µM]
CCN1C(=NCc2ccc3c(c2)OCO3)N[C@@H](c2ccccc2)[C@H](C(=O)OC)[C@H]1C | ? | -11%[8.59 µM]
CN(CCc1ccc(Cl)c(Cl)c1)CCN1CCCC1 | 8.9µM* | 32µM*
CC(C)[C@H]1COc2cc(Br)ccc2S(=O)(=O)N1C(=O)c1ccc(F)cc1F | 26% | -5%
Nc1c(N=Nc2ccc(-c3ccc(N=Nc4cc(S(=O)(=O)O)c5ccccc5c4N)cc3)cc2)cc(S(=O)(=O)O)c2ccccc12 | 13µM* | 0%
CC(C)NCC(O)COc1cccc2ccccc12 (configuration not stated) | 20µM* | ?
CCCCC/C=C\C/C=C\C/C=C\C/C=C\CCCC(=O)Nc1ccc(O)cc1C | ? | 13µM*
CC1=C(/C=C/C(C)=C/C=C/C(C)=C/C=C/C=C(C)/C=C/C=C(C)/C=C/C2=C(C)C[C@@H](O)CC2(C)C)C(C)(C)C[C@H](O)C1 | 9% | 28µM*
SMILES | MARV entry inh | Lassa entry
CCN1C(=O)NC(c2ccccc2)C(C(=O)OC)=C1C (configuration not stated) | 7%[8.59 µM] | 4%[8.59 µM]
COc1cc2c(cc1OC)-c1c(O)c(OC)cc3c1[C@H](C2)N(C)CC3 | 0% | -8%
CCN1C(=NCc2cc(OC)c(OC)c(OC)c2)NC(c2cccc(F)c2)C(C(=O)OC)=C1C (configuration not stated) | -5%[8.59 µM] | 22%[8.59 µM]
CCN1C(=O)[C@@H]2[C@H]3[C@H](O)[C@H](O)CC(=NOC[C@@H](O)COCc4ccco4)[C@@H]3CC[C@H]2C1=O | -22%[8.59 µM] | 1%[8.59 µM]
COc1ccc(C[C@H]2NC[C@H](O)[C@H]2OC(C)=O)cc1 | ? | 3.5e-05µM*
C=C1C(=O)OC2C1CC/C(C)=C/CCC1(C)OC21 (configuration not stated) | ? | 11µM*
COc1ccc(CC2c3cc(OC)c(OC)cc3CCN2C)cc1OC (configuration not stated) | 4% | -19%
O=C(OCc1cn([C@@H]2CN(C(=O)C3CCCCC3)[C@@H](c3ccccc3)C[C@@H]2O)nn1)c1ccccc1 | ? | 11%
